# Source: PubChem BioAssay (several laboratories)
# Bcl-xL primary = Bcl-xL (human) inhibition | Q07817 | GST-Bcl-xL / FITC-Bim BH3 peptide fluorescence polarization | inhibition, % at 10.9 µM | 0.7% of 320,000 active | AID 2129;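 active = inhibition above the mean of all tested compounds plus 3 SD, cutoff set per campaign, cut at about 30% in these data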;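 also: inhibitors lower millipolarization by displacing the labeled peptide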
# EBV gp42 inh = inhibitors of Epstein-Barr virus glycoprotein 42; Q1HVG2; inhibition, % (tested at 21.74 µM); 0.42% of 220,000 active; Fluorescence polarization binding assay, mP read-out; in the data active = inhibition above about 50%
# GLD-1 TGE inh = GLD-1-TGE RNA interaction inhibition (C. elegans). Q17339. purified GLD-1 + fluorescein TGE RNA, fluorescence polarization. inhibition, % at 5.96 µM. 0.44% of 320,000 active. AID 2280;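 active = percent inhibition above a per-plate cutoff, the plate mean of test compounds plus 3 SD, cut at about 30% in these data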
# eLon inh = E. coli protease La inhibition; 0.42% of 360,000 active; inhibition, % at 7.94 µM; purified E. coli Lon protease, fluorescence polarization; AID 602123; P0A9M0; in the data active = inhibition above about 13%, passing the limit was not always enough
# Target sequence (P0A9M0 whole entry, looked up): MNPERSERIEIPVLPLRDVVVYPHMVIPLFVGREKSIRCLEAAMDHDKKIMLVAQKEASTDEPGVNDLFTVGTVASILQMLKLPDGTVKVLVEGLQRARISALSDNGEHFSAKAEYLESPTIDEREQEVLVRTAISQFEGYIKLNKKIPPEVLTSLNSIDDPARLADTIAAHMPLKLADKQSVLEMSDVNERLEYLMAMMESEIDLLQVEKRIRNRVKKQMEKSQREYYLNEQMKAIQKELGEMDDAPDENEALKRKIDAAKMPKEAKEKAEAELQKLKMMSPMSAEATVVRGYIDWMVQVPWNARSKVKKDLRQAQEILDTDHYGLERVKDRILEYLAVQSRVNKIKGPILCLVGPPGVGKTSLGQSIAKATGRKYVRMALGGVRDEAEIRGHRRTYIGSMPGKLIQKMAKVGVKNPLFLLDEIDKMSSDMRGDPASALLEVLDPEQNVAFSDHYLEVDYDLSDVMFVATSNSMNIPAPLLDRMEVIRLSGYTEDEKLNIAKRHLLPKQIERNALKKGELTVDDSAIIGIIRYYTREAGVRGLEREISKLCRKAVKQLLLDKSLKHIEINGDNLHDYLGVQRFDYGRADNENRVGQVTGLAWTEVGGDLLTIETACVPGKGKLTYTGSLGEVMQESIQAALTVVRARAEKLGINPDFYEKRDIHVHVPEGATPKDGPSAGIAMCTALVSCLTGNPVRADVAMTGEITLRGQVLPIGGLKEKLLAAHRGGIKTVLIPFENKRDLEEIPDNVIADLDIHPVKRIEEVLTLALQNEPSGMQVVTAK
# MEX-5 binding = C. elegans MEX-5 TCR-2 RNA binding activity. 0.38% of 300,000 active. Q9XUB2. MEX-5/FITC-TCR2 RNA binding, fluorescence polarization; hits give low values. activity score (negative = inhibition of binding), % at 10 µM;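 active = inhibition past about -25% in most replicates, and total fluorescence under double the plate's negative control median, limit read from the data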
# MCL1-BIM inh = MCL1-BIM-BH3 interaction inhibition (human). inhibition, % at 10.9 µM. AID 2057. Q07820. 0.68% of 320,000 active. GST-MCL1 / FITC-Bim-BH3 fluorescence polarization;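 active = inhibition above the mean inhibition of all tested compounds plus 3 SD, set per campaign, cut at about 40% in these data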;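 also: higher means more loss of mP so more displacement of Bim peptide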
# A number is an active result; . = inactive; ? = inconclusive; / = not tested or not shown. In the library only some 1.5% were active in any assay of this set; here they are far more common.
SMILES,Bcl-xL primary,EBV gp42 inh,GLD-1 TGE inh,eLon inh,MEX-5 binding,MCL1-BIM inh
Cc1ccc(CNC(=O)c2ccc(Br)o2)cc1,.,.,.,.,.,.
COc1ccc2nc3ccccc3nc2c1NC(=O)c1ccc(Br)cc1,38.5,.,.,.,?,42.5
c1coc(C2Nc3cccc4cccc(c34)N2)c1,51.3,.,.,/,.,57.7
CC(C)Oc1ccc(NC(=O)CCC(=O)O)cc1,.,78.3,.,.,.,.
CCCS(=O)(=O)c1c(S(=O)(=O)CCC)c2c(N)cccn2c1C(=O)c1ccccc1,.,.,.,.,.,.
COc1ccccc1NC(=O)Cc1nnc(SCC(=O)c2ccc(F)cc2)n1C,.,/,.,.,.,.
CCN1CCN(Cc2ccc(NC(=O)c3ccc(C)c(/C=C/c4cnc(Nc5cc(N6CCNCC6)nc(C)n5)cn4)c3)cc2C(F)(F)F)CC1,37.9,/,.,.,.,.
CNS(=O)(=O)c1cc2c3c(cccc3c1)C(=O)NC2=O,32,.,.,.,.,.
CCN1CCc2c(C#N)c(N3CCOCC3)nc(NCCO)c2C1,44.3,.,.,.,.,.
O=C(N/N=C/c1cc(Cl)cc([N+](=O)[O-])c1O)c1ccc2c(c1)OCO2,.,/,.,.,-31,.
CC1(c2ccc3ccccc3c2)NC(=O)N(CC(=O)NCC(C)(C)N2CCOCC2)C1=O (configuration not stated),.,/,.,.,.,.
CCn1c(C)cc(=S)c2ccccc21,.,.,.,.,-51.9,.
COc1ccc(N2CCN(C3CCCCC3NS(=O)(=O)c3ccc(Cl)cc3)CC2)cc1 (configuration not stated),.,/,.,.,.,.
CCNC(=O)c1cc2c(=O)n3cccc(C)c3nc2n(Cc2ccc(C)cc2)c1=N,.,.,.,.,-78.1,.
CCOc1cc(/C=C(/C#N)c2nc3ccccc3[nH]2)ccc1Oc1ccc([N+](=O)[O-])cn1,.,.,.,.,.,.
CCCCn1c(N)c(N(CC(C)C)C(=O)C2CCN(S(=O)(=O)c3ccc(OCC)cc3)CC2)c(=O)[nH]c1=O,.,/,.,.,.,.
Cc1ccc(N2C(=O)C(Cl)=C(N3CCOCC3)C2=O)c(C)c1,.,/,.,.,.,.
COc1ccc(N2CCN(CCNC(=O)CCC(=O)NNc3nc4ccccc4c4nc(C)nn34)CC2)cc1,.,/,.,.,.,.
CCC(C)NC(=O)c1ccc(C)c(NC(=O)C2=C(C)OCCS2)c1 (configuration not stated),.,/,.,.,.,.
O=[N+]([O-])c1cccnc1-n1cnc2ccccc21,.,.,.,.,.,.
O=C/C(=C\Nc1ccccn1)c1nc2ccccc2o1,.,.,.,.,-37.1,.
CCOc1ccc(NCC(=O)N/N=C/C=C/c2ccccc2)cc1,.,.,.,.,.,.
O=C(c1ccccc1)c1nn(-c2ccccc2)c(=O)cc1C(F)(F)F,.,.,.,.,.,.
CN(C)S(=O)(=O)c1cc(NC(=O)CN2CCc3ccccc32)ccc1Cl,45,.,.,.,.,45
COc1cc(/C=C2/C(=O)c3cccc([N+](=O)[O-])c3C2=O)c(Br)cc1O,.,54,.,.,/,.
SMILES,Bcl-xL primary,EBV gp42 inh,GLD-1 TGE inh,eLon inh,MEX-5 binding,MCL1-BIM inh
Cc1cc(NC(=O)CCC(=O)N(c2ccc(F)cc2)C(C(=O)NC2CCCC2)c2cccnc2)no1 (configuration not stated),.,/,.,.,.,.
Cc1ccc(C(c2sc3ncnn3c2O)N2CC(C)CC(C)C2)cc1 (configuration not stated),55.5,.,.,.,.,.
CCC/C=N/NC(=O)C1COc2ccccc2O1 (configuration not stated),97.6,.,.,.,.,.
N#Cc1c(C#N)c(O)c2ccccc2c1O,44.8,68.3,.,.,.,44.4
COc1ccc(CNC(=O)c2cnc3cc(C)ccn3c2=O)cc1,.,.,.,.,-28,.
CN(C)C(=O)CCc1ccc2c3c([nH]c2c1)[C@]1(CCc2ccccc2)[C@@H](C(=O)N2CCCCC2)C[C@H](CC(=O)NC(C)(C)C)C(=O)N1CC3,/,/,/,.,/,/
COc1cccc(OC)c1C(=O)Nc1ccc(NC(=O)c2ccco2)cc1,.,.,.,.,.,.
CCOC(=O)N1CCC2(CC1)C(C#N)=C(N)Oc1n[nH]c(C)c12,.,.,.,.,.,.
CNC(=O)/C(C#N)=C/c1ccc(-c2ccc(Cl)cc2)o1,.,.,.,.,-34,.
O=[N+]([O-])c1cccc(-c2c(-c3ccccc3)ncc3ccc(F)cc23)c1,.,/,.,.,/,.
